Our source for the log2 fold change values is the supplement of paper PMC10849652.

Compound in this test: c1cn2cc(-c3ccc4cn[nH]c4c3)nc(Nc3ccc(N4CCOCC4)cc3)c2n1 [entospletinib]
Description: log2 fold change, soluble protein after heating vs DMSO (PISA); higher = thermal stabilisation; K562 cells, 10 uM, 30 min; active = over 0.2 and 3.5 SD of the protein, either way, in both replicates (recomputed). The procedure, abridged: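 K562 cells at 2×10^6 cells/mL were given 10 μM compound for 30 min. Aliquots then went through 3 min of heating across 48°C-58°C, were pooled, and were extracted in PBS with 0.5% NP-40 at 4°C, and the supernatant after 21,000xg for 90 min was quantified by TMTpro 16plex LC-MS/MS with channel sums equalised. Thermal stability relative to control samples, from duplicates, is given as log2 fold change.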

Targets with a hit are over-represented here; the source holds about 7,900 in all. About 0.6% of all pairs of compound and target were hits. A number with no mark means an inactive call.

Sequence of UniProt Q92947 (Q92947 whole entry, looked up): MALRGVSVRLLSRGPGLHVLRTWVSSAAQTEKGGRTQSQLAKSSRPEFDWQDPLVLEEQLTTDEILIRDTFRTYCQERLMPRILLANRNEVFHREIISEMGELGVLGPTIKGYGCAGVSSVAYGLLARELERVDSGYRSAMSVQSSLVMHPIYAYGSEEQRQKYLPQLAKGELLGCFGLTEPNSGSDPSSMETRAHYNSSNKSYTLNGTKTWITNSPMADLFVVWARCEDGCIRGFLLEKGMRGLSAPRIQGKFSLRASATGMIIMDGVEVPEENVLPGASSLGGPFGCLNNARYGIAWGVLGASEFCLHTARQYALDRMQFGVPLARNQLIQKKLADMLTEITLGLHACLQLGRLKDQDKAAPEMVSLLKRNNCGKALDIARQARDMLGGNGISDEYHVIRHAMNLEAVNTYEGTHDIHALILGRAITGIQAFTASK
Sequence of UniProt P00367 (P00367 whole entry, looked up): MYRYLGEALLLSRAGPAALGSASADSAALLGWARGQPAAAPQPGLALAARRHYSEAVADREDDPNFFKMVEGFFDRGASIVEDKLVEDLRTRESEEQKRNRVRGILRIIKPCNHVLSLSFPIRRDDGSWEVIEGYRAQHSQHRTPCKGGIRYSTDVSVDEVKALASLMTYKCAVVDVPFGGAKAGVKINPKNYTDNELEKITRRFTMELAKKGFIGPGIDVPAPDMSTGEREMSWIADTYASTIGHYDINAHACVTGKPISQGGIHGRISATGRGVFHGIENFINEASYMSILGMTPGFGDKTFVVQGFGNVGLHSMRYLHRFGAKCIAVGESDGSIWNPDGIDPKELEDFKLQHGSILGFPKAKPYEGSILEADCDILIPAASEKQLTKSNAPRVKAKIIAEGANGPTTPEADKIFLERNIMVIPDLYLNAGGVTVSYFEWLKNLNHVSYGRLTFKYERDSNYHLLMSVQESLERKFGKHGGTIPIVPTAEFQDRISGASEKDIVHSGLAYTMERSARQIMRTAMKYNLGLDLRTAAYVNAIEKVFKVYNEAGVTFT
Sequence of UniProt P08754 (P08754 whole entry, looked up): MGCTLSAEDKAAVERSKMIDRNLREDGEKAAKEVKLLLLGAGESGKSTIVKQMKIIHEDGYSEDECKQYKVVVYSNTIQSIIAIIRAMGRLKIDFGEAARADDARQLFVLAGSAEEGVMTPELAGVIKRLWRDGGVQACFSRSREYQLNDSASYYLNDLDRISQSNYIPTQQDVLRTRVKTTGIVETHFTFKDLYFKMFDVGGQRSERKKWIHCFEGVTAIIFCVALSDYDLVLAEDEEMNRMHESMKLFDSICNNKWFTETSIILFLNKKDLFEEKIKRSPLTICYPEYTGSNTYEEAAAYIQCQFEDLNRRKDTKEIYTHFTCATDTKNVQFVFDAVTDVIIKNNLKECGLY
Sequence of UniProt Q9Y680 (Q9Y680 whole entry, looked up): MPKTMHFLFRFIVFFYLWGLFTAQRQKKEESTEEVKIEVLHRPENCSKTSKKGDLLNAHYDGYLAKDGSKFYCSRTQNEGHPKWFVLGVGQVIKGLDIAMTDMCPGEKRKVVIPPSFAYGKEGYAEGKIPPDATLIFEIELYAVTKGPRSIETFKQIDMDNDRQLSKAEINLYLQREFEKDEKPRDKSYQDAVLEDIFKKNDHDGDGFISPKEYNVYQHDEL
Sequence of UniProt Q86VQ1 (Q86VQ1 whole entry, looked up): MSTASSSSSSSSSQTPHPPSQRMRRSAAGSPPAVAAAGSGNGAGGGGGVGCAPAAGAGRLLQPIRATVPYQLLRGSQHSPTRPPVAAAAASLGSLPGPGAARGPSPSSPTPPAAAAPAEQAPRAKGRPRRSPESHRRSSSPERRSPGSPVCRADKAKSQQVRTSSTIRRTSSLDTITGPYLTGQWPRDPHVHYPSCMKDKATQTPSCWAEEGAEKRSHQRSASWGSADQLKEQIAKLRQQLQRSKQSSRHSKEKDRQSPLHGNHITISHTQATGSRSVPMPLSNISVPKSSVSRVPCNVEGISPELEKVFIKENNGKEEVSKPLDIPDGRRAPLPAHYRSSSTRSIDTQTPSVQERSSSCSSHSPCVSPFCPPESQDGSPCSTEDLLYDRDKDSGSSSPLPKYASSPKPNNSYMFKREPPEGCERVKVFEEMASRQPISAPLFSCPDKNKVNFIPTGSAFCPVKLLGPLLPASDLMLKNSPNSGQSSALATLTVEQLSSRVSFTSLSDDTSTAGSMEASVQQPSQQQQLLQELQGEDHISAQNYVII
Sequence of UniProt P05114 (P05114 whole entry, looked up): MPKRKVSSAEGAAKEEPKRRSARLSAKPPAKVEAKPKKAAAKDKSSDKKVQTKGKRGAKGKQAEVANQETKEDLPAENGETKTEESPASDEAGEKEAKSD
Sequence of UniProt P31943 (P31943 whole entry, looked up): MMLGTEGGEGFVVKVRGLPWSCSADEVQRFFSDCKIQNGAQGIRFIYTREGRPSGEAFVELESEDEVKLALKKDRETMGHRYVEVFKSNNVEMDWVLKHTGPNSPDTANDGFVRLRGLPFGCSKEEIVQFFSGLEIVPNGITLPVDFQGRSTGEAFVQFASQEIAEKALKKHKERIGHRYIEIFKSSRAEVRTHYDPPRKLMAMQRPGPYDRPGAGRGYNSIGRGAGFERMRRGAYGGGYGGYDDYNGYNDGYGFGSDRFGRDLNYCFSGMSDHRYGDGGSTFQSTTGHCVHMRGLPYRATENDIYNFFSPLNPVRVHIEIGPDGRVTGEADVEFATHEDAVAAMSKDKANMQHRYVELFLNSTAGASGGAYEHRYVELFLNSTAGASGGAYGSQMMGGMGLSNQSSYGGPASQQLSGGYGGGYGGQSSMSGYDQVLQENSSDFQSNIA
Sequence of UniProt P22087 (P22087 whole entry, looked up): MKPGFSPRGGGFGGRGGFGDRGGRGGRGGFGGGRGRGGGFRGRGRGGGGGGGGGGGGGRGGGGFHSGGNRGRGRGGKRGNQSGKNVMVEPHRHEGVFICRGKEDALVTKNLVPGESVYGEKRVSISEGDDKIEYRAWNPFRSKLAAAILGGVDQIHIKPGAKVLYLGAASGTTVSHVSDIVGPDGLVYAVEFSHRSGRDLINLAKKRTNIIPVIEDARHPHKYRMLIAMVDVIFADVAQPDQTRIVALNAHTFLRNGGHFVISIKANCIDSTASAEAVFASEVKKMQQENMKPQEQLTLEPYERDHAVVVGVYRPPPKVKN
Sequence of UniProt Q14527 (Q14527 whole entry, looked up): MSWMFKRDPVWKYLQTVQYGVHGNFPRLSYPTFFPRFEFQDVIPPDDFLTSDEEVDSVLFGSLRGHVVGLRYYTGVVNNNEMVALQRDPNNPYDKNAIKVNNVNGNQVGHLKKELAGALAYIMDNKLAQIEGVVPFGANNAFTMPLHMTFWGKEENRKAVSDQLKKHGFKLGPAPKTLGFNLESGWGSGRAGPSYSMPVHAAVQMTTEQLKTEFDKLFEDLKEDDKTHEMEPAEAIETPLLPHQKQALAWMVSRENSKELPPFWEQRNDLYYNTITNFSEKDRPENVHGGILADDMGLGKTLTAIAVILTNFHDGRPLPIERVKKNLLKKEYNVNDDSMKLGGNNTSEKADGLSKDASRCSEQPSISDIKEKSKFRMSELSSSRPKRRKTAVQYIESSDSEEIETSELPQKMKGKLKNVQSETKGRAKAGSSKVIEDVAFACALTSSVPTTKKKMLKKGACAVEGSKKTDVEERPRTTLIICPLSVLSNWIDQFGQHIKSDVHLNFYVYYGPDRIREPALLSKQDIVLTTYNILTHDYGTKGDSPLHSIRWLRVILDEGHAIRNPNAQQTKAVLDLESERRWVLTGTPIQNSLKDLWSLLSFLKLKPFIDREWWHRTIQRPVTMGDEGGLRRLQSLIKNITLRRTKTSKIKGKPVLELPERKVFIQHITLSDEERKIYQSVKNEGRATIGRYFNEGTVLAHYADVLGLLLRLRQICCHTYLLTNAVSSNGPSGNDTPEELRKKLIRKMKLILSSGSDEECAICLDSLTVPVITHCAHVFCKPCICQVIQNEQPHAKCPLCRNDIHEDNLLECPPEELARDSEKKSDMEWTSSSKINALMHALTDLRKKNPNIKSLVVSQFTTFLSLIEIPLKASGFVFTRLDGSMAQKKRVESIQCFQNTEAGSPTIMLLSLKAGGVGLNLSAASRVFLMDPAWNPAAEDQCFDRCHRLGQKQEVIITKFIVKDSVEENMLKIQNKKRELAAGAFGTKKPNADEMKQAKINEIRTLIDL
Sequence of UniProt P49448 (P49448 whole entry, looked up): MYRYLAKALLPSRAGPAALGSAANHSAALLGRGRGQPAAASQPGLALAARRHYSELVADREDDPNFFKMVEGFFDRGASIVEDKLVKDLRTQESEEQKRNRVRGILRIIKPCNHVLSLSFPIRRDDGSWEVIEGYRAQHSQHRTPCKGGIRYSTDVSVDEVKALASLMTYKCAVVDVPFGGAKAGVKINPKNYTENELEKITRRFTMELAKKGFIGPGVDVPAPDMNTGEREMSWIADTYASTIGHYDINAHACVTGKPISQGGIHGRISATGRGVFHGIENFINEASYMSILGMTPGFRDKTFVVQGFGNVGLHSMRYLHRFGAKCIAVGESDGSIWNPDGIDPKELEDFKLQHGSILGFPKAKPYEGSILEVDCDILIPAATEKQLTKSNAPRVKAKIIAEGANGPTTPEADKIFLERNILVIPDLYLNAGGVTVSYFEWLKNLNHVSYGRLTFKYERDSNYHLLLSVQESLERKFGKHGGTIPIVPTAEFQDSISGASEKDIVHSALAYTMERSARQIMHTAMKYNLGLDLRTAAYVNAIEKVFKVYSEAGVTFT
Sequence of UniProt Q8N9F7 (Q8N9F7 whole entry, looked up): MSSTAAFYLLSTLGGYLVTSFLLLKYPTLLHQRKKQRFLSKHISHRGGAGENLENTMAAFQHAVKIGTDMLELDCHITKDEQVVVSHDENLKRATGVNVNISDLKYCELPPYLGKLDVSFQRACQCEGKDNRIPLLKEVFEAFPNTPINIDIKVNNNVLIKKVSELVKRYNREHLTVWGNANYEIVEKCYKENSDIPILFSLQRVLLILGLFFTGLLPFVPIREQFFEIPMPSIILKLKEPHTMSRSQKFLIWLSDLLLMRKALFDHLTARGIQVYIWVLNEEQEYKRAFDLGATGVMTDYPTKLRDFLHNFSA

On to HIST2H3A (UniProt Q71DI3), for which the log2 fold change is -0.078. The value for FCHO1 (UniProt O14526) was -0.059. To GCDH (UniProt Q92947) belongs -0.026. To HLTF (UniProt Q14527) belongs 0.045; to GDPD1 (UniProt Q8N9F7), 0.04; to FNTA (UniProt P49354), 0.111. As to FBL (UniProt P22087), the log2 fold change was 0.119. The value for GNAI3 (UniProt P08754) was 0.038; that for HDAC7 isoform 5 (UniProt Q8WUI4) was -0.024. As to GBF1 (UniProt Q92538), the log2 fold change was -0.005.

Consider HNRNPH1 (UniProt P31943), for which the log2 fold change was 0.108. The value for HMGN1 (UniProt P05114) was 0.089. The value for GLUD1 (UniProt P00367) was 0.173; that for GLCCI1 (UniProt Q86VQ1) was 0.007. To GLUD2 (UniProt P49448) belongs 0.14; to FKBP7 (UniProt Q9Y680), -0.012.
